# Test results from PubChem BioAssay (NCATS).
# Inconclusive results are not listed. The source made the active and inactive calls. Calls follow the shape of the dose curve; as a rule, active = well fitted inhibition curve with a large enough effect; inconclusive = small, poorly fitted or top-dose-only effect; inactive = flat fitted curve, though single readings scatter. Peptide text beside a SMILES is read from it. * marks the point of attachment. Cbz = O=C(OCc1ccccc1)*; CH2F = FC*
# Molecular target: Aldehyde dehydrogenase, mitochondrial (Homo sapiens) (UniProt P05091)
# Experiment: qHTS for Inhibitors of the Aldehyde Dehydrogenase Family (ALDH2) Primary screen (AID 2061308);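 also: plate controls were vehicle for no effect and reference inhibitor for full effect; nearly all actives have a fitted effect of over 55% in size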
# Conditions: ALDH2 enzyme inhibition qHTS, 1536-well; series mostly up to 56 µM; activity change, negative = inhibition: at the top concentration
row,Compound,"activity change, negative = inhibition"
1,C/C1=C\CCC2=C[C@@H](OC2=O)c2c(C)coc2C1,-1.41% (inactive)
2,C=CC1C(O[C@@H]2O[C@H](CO)[C@@H](O)[C@H](O)[C@H]2O)OC=C(C(=O)OC)C1Cc1nccc2c1[nH]c1ccccc12 (some centres undefined),-0.571% [at 28 µM] (inactive)
3,N#C[C@@H]1CCCN1C(=O)CNC12CC3CC(CC(O)(C3)C1)C2,2.31% (inactive)
4,Cc1occc(=O)c1O[C@@H]1O[C@H](CO)[C@@H](O)[C@H](O)[C@H]1O,-2.71% (inactive)
5,CC(=O)O[C@@H]1[C@H](O[C@@H]2O[C@@H](CO)[C@H](O)[C@H]2O)[C@@H](O[C@@H]2O[C@@H](C)[C@H](O[C@@H]3OC[C@@H](O)[C@H](O)[C@H]3O)[C@@H](O)[C@H]2O)[C@H](OC(=O)[C@]23CCC(C)(C)C[C@H]2C2=CCC4[C@@]5(C)CC[C@H](O[C@@H]6O[C@H](C(=O)O)[C@@H](O)[C@H](O)[C@H]6O[C@@H]6O[C@H](CO)[C@H](O)[C@H](O)[C@H]6O)[C@@](C)(C=O)C5CC[C@@]4(C)[C@]2(C)C[C@H]3O)O[C@@H]1C (some centres undefined),-0.326% [at 11.2 µM] (inactive)
6,CC1=CC(=O)C(=C(C)C)CC2C1CCC2(C)O (centres undefined),4.29% (inactive)
7,COc1cc2oc(-c3ccc(O)cc3O)cc2c(OC)c1CC=C(C)C,-13.3% (inactive)
8,OC[C@H]1O[C@@H](Oc2ccc3c(c2)OC[C@H]2c4cc5c(cc4O[C@@H]32)OCO5)[C@H](O)[C@@H](O)[C@@H]1O,-1.19% [at 28 µM] (inactive)
9,COC1=CC(=O)O/C1=C(/OC)[C@@H]1O[C@H]1c1ccccc1,-3.67% (inactive)
10,C/C1=C\C[C@]2(C)C(=O)C(O)=C([C@H](C)CO)[C@H]2C/C=C(\C)[C@@H](O)CC/C(C)=C/CC1,3.46% (inactive)
11,C=C1C(=O)O[C@@H]2C[C@@H](C)[C@]34C[C@]5(C(=O)O[C@H]6CC(C)=C([C@H](C)CCCO)[C@H](OC(=O)C(C)CC)[C@H]65)[C@@H](C(C)=C3C[C@@H]12)[C@H]4OC(C)=O (some centres undefined),-1.86% [at 16.9 µM] (inactive)
12,CC1OC(O[C@H]2CC[C@@]3(C)C(CC[C@]4(C)C3CC=C3C5CC(C)(C)CC[C@]5(C(=O)OC5OC(CO)C(OC6OCC(OC7OCC(O)C(O)C7O)C(O)C6O)C(O)C5O)CC[C@]34C)C2(C)C)C(O)C(O)C1OC1OC(CO)C(O)C(OC2OC(CO)C(O)C(O)C2O)C1O (some centres undefined),8.06% [at 11.2 µM] (inactive)
13,COC(=O)[C@H](Cc1cccc(C(=N)N)c1)[C@@H](C)NC(=O)c1ccc(-c2cc[n+]([O-])cc2)cc1,24.9% (inactive)
14,C=C1[C@@H]2CC[C@@]3(C)[C@H](c4ccoc4)OC(=O)C[C@]13O[C@H]1CC(=O)C(C)(C)[C@H](C(O)C(=O)OC)[C@]12C (some centres undefined),14.1% [at 28 µM] (inactive)
15,O=C(O)c1ccc(OC2OC(CO)C(O)C(O)C2O)cc1 (centres undefined),-1.73% (inactive)
16,CC1OC(OC2C(C)OC(OC3C(O)C(CO)OC(O[C@H]4CC[C@@]5(C)C(CC[C@]6(C)C5CC=C5C7[C@@H](C)[C@H](C)CC[C@]7(C(=O)O)CC[C@]56C(=O)O)C4(C)C)C3O)C(O)C2O)C(O)C(O)C1O (some centres undefined),9.12% [at 16.9 µM] (inactive)
17,O=[N+]([O-])c1ccc(Oc2ccc3c(c2)CCC(c2ccccc2)O3)nc1 (centres undefined),-4.82% (inactive)

row,Compound,"activity change, negative = inhibition"
1,CC(C)(C)NCCCNC(=O)c1cccc(Br)c1,3.84% (inactive)
2,CC(=O)CCC1=C(C)C(O[C@@H]2O[C@H](CO)[C@@H](O)[C@H](O)[C@H]2O)C(O)CC1(C)C (some centres undefined),3.24% (inactive)
3,COc1cc(NS(=O)(=O)c2ccc(N)cc2)nc(C)n1,-1.6% (inactive)
4,COC(=O)[C@H](OC(C)=O)[C@H]1C(C)(C)C(=O)[C@H]2CC3=C4CC(=O)O[C@@H](c5ccoc5)[C@]4(C)CCC3[C@@]1(C)C2=O (some centres undefined),11.2% [at 28 µM] (inactive)
5,C1=Cc2ccccc2C(=C2CCN(CCCCc3nn[nH]n3)CC2)c2ccccc21,1.51% (inactive)
6,CCC(C)C(=O)O[C@H]1[C@@H](OC(=O)c2ccoc2)C[C@](C)(O)[C@]23OC(C)(C)[C@H](C[C@H](OC(=O)c4ccoc4)[C@]12COC(C)=O)[C@H]3OC(C)=O (some centres undefined),-1.36% [at 16.9 µM] (inactive)
7,CC1CCC2C(C)(C)[C@@H](O)CC[C@]2(C)C12Cc1c(O)cc3c(c1O2)CN(C(CCC(=O)O)C(=O)O)C3=O (some centres undefined),-5.36% [at 28 µM] (inactive)
8,CC1CCC2(NC1)OC1C(=O)C3C4CCC5CC(O[C@@H]6O[C@H](CO)[C@@H](O)[C@H](O)[C@H]6O[C@@H]6O[C@@H](C)[C@H](O)[C@@H](O)[C@H]6O)CCC5(C)C4CCC3(C)C1C2C (some centres undefined),8.28% [at 16.9 µM] (inactive)
9,COC(=O)C1=COC(OC2OC(CO)C(O)C(O)C2O)C2C1C=CC2(O)CO (centres undefined),-0.463% [at 28 µM] (inactive)
10,CC1=CC(=O)CC(C)(C)C1CCC(C)O[C@@H]1O[C@H](CO[C@@H]2OC[C@@H](O)[C@H](O)[C@H]2O)[C@@H](O)[C@H](O)[C@H]1O (some centres undefined),-6.3% [at 28 µM] (inactive)
11,CN(C)CCCn1cc(C2=C(c3c[nH]c4ccccc34)C(=O)NC2=O)c2ccccc21,2.7% (inactive)
12,OCC1OC(Oc2cc(O)cc(/C=C/c3ccc(O)cc3)c2)C(O)C(O)C1O (centres undefined),-24.2% (inactive)
13,CC1CCCC(O)CCC/C=C/c2cc(OS(=O)(=O)O)cc(O)c2C(=O)O1 (centres undefined),-9.93% (inactive)
14,COC(=O)CC[C@H](NC(=O)[C@H](CC(C)C)NC(=O)OCc1ccccc1)C(=O)N[C@@H](Cc1cnc[nH]1)C(=O)N[C@@H](CC(=O)OC)C(=O)CF (Cbz-LE(OMe)HD(OMe)-CH2F),-2.9% [at 11.2 µM] (inactive)
15,CC1(C)O[C@H]2CC(=O)OC[C@]23[C@H]2CC[C@@]4(C)[C@H](c5ccoc5)OC(=O)[C@H]5O[C@]54[C@]2(C)C(=O)C[C@@H]13,4.18% [at 28 µM] (inactive)
16,Nc1c(NC/C=C\COc2cc(CN3CCCCC3)ccn2)c(=O)c1=O,-3.97% (inactive)
17,CC(C)CC(=O)OC[C@@]1(O)C[C@@]23CC[C@H]4[C@@](C)(CCC[C@@]4(C)C(=O)O)[C@@H]2CC[C@@H]1C3,-11.6% [at 28 µM] (inactive)
